Assay outcomes from PubChem.
DT40 TDP1 no CPT – qHTS for Inhibitors of human tyrosyl-DNA phosphodiesterase 1 (TDP1): qHTS in cells in absence of CPT. DT40 Tdp1-/- hTDP1 cells, no CPT, ATP luminescence, 48 h. AID 686978, 2013. hit rate 15% among 420,000. Potency, µM (titrated, usually from 46.2 µM), actives largely listed as inhibitors; also: nearly all actives have a fitted effect of over 55% in size
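Compound effects on proliferation are scored in DT40 Tdp1-/-;hTDP1 cells in the absence of CPT. ATP levels (CellTiter-Glo luminescence) are recorded after a ≥48 hr, 37 °C incubation.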
DT40 TDP1 CPT – qHTS for Inhibitors of human tyrosyl-DNA phosphodiesterase 1 (TDP1): qHTS in cells in presence of CPT; chicken DT40 Tdp1-/-;hTDP1 cells + 20 nM CPT, ATP luminescence, 48 h; Potency, µM (titrated, usually from 46.2 µM), most hits filed as inhibitors; hit rate 12% among 420,000; AID 686979, 2013; also: nearly all actives have a fitted effect of over 55% in size
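Cell growth measured by CellTiter-Glo luminescence after a minimum 48 h, 37 C compound exposure with 20 nM CPT in Tdp1-knockout DT40 cells stably expressing hTDP1, seeded 400/well; qHTS titration format.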
miR-21 reporter – qHTS Assay for Modulators of miRNAs and/orActivators of miR-21; HeLa miR-21 FLuc reporter, luciferase, 48 h; Potency, µM (top dose mostly 38.3 µM), actives largely listed as activators; 340,000 tested, under 10 active;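 also: miR-21 action dims this reporter so a rising signal means less miR-21 action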
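Compounds were titrated across several concentrations (up to approximately 40 uM) and incubated 48 hours with HeLa miR-21-FLuc reporter cells (miR-21 target sequence downstream of FLuc, endogenous miR-21). Readout was firefly luciferase luminescence after lytic detection reagent.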
uPA surface inh – qHTS for Inhibitors of Cell Surface uPA Generation | cell surface uPA generation assay, qHTS | Potency, µM (top dose mostly 38.3 µM), actives largely listed as inhibitors | hit rate 0.31% among 330,000; active = well fitted inhibition curve with a large enough effect; inconclusive = small, poorly fitted or top-dose-only effect; inactive = no such curve, though single readings can be large or run the other way; tested in mouse RAW 264.7 cells; also: nearly all actives have a fitted effect of over 55% in size
TDP1 inh – qHTS Assay for Inhibitors of Tyrosyl-DNA Phosphodiesterase (TDP1). recombinant TDP1, AlphaScreen DNA substrate cleavage. AID 485290, 2010. hit rate 0.28% among 350,000. Potency, µM (top dose mostly 130 µM), hits mostly inhibitors; also: nearly all actives have a fitted effect of over 40% in size
Target sequence (Q9NUW8 whole entry, looked up): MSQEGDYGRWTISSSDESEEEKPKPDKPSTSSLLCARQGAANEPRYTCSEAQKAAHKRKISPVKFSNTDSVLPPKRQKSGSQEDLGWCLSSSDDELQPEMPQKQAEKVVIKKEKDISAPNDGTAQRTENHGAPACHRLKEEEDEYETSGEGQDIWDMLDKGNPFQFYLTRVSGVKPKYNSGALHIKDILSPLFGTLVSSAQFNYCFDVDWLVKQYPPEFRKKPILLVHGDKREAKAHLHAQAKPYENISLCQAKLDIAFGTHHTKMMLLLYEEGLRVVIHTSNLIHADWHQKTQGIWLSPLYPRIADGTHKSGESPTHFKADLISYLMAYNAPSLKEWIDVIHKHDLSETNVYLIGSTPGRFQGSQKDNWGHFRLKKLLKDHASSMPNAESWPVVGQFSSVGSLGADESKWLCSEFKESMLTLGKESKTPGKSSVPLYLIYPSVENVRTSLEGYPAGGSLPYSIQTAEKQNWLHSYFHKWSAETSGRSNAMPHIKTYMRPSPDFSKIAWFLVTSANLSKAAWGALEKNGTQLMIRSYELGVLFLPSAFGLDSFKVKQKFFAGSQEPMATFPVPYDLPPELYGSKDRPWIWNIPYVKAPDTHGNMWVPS
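Tdp1 1 nM final; 15 min RT w/ cpd; substrate 15 nM, 5 min; beads 10 ug/ml, 10 min; AlphaScreen read. Neg ctrl: no enzyme.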
Of the large screens only hits and unclear results are named; the others gave an inactive call; ! = not confirmed by another sample. Shown are actives, neighbours in structure and some others; about 16% of the full set was active somewhere. Unless noted, calls follow the shape of the dose curve; as a rule, active = well fitted curve in the direction sought with a large enough effect; inconclusive = small, poorly fitted or top-dose-only effect, or another doubt; inactive = no such curve, though single readings can be large; an effect the other way counts as inactive or inconclusive.

CC(=O)Nc1cccc(OCC(O)Cn2cnc3ccccc32)c1 (centres undefined)	none
CCCN1C(=O)c2cc(C(=O)Nc3ccccc3OC)ccc2C1Nc1ccccc1OC (centres undefined)	DT40 TDP1 no CPT inconclusive, DT40 TDP1 CPT inconclusive (no result: TDP1 inh)
CC(C)Nc1nc(Nc2ccc(C(N)=O)cc2)c2sccc2n1	DT40 TDP1 no CPT inconclusive, DT40 TDP1 CPT 25.9µM (no result: miR-21 reporter, uPA surface inh, TDP1 inh)
CCn1c(SCC(=O)Nc2ccc(S(N)(=O)=O)cc2)nnc1-c1ccccc1OC	none
CCCOCCOC(=O)c1[nH]c2c(c1C)C(=O)CC(c1cc(OC)ccc1OC)C2 (centres undefined)	DT40 TDP1 no CPT 5.8µM, DT40 TDP1 CPT 5.2µM, uPA surface inh inconclusive
Oc1[nH]c2ccccc2c1N=Nc1nc2ccccc2s1	DT40 TDP1 no CPT inconclusive, DT40 TDP1 CPT inconclusive
C#CCN1C(=O)C(O)(CC(=O)c2ccc(OC)c(OC)c2)c2cc(Br)ccc21 (centres undefined)	DT40 TDP1 no CPT 6.5µM, DT40 TDP1 CPT 4.6µM (no result: uPA surface inh, TDP1 inh)
Cc1nnc(NC(=O)CSc2nnc3c(n2)[nH]c2ccccc23)s1	none (no result: uPA surface inh)
COc1cccc(-c2nnc(SCC(=O)Nc3ccc4c(c3)OCCO4)n2Cc2ccco2)c1	DT40 TDP1 no CPT inconclusive, DT40 TDP1 CPT inconclusive
Cc1ccc(-c2c(CN3CCN(c4cc(Cl)ccc4C)CC3)csc2C)cc1	DT40 TDP1 no CPT inconclusive, DT40 TDP1 CPT 16µM (no result: uPA surface inh)
Cc1ccc2nc(C(C)(C)C)c(Cc3cccc(F)c3)n2c1	DT40 TDP1 no CPT 18µM, DT40 TDP1 CPT 15µM (no result: miR-21 reporter, uPA surface inh, TDP1 inh)
NC(=NCCc1ccccc1)NC(=O)c1cc(Cl)ccc1O	DT40 TDP1 no CPT 18µM, DT40 TDP1 CPT inconclusive (no result: miR-21 reporter, TDP1 inh)
Cc1ccsc1C(=O)N1CC(=O)Nc2ccccc21	DT40 TDP1 no CPT 23.1µM, DT40 TDP1 CPT inconclusive
Cn1c(=O)c2cc(NC(=S)NC3CC3)ccc2n1Cc1ccc(F)cc1	DT40 TDP1 CPT inconclusive (no result: miR-21 reporter, uPA surface inh, TDP1 inh)
OC(CN1CCC(Cc2ccc(F)cc2)CC1)c1ccc(Cl)cc1 (centres undefined)	none (no result: miR-21 reporter, uPA surface inh)
Cc1ccc(NC(=O)c2ccccc2F)cc1S(=O)(=O)N1CCCCCC1	DT40 TDP1 no CPT inconclusive
CCOC(=O)c1cc2sccc2n1CC(=O)O	none
CCn1c(COc2cccc(C)c2C)nnc1SCC(=O)N1CCN(c2ccc(OC)cc2)CC1	DT40 TDP1 no CPT 21µM, DT40 TDP1 CPT 21µM
CC(=O)c1ccc(NC(=O)CSc2nnc3c(n2)[nH]c2ccccc23)cc1	DT40 TDP1 no CPT 16µM, DT40 TDP1 CPT inconclusive (no result: uPA surface inh)
CCOC(=O)N1CCC(NC(=O)c2ccc3c(c2)N(Cc2cc(C)ccc2C)C(=O)c2ccccc2S3=O)CC1 (centres undefined)	DT40 TDP1 no CPT 18µM, DT40 TDP1 CPT 6.5µM (no result: uPA surface inh)
C=CCOC(=O)C(C#N)c1nc2ccccc2nc1N1CCN(c2ccccc2OC)CC1 (centres undefined)	DT40 TDP1 no CPT inconclusive, DT40 TDP1 CPT inconclusive
Cc1cc(C(=O)N2CCN(c3ccc(F)cc3)CC2)c2c(C)nn(-c3cccc(Cl)c3C)c2n1	DT40 TDP1 no CPT 14.6µM, DT40 TDP1 CPT 20.6µM (no result: uPA surface inh)
COc1ccc(CCNC(=O)/C=C/c2ccco2)cc1OC	none (no result: TDP1 inh)
Cc1ccc(OCC(=O)Nc2ccccc2N2CCOCC2)c(C)c1	DT40 TDP1 no CPT inconclusive, DT40 TDP1 CPT 18.4µM
CN(c1ccccc1)S(=O)(=O)c1cccc(C(=O)NCc2ccccc2)c1	DT40 TDP1 no CPT 16µM, DT40 TDP1 CPT inconclusive (no result: miR-21 reporter)
O=C(Nc1ccccc1N1CCN(c2ccccc2)CC1)c1ccccc1F	DT40 TDP1 no CPT 3.7µM, DT40 TDP1 CPT inconclusive
CC(CN1C(C)CCCC1C)OC(=O)c1cccc(Br)c1 (centres undefined)	none (no result: TDP1 inh)
COCC(C)OC(=O)C(C#N)c1nc2ccccc2nc1N1CCN(Cc2ccccc2)CC1 (centres undefined)	DT40 TDP1 no CPT inconclusive, DT40 TDP1 CPT inconclusive
Cc1ccc(C(=O)NCC(=O)OCC(=O)/C=C2\N(C)c3ccccc3C2(C)C)cc1C	DT40 TDP1 no CPT inconclusive, DT40 TDP1 CPT 16.4µM
CCC(=O)c1ccc(OCC(O)Cn2nnc3ccccc32)cc1 (centres undefined)	none
O=C(NCCc1ccccc1)C(=O)NCC(c1cccnc1)N1CCN(c2ccccc2F)CC1 (centres undefined)	DT40 TDP1 no CPT inconclusive, DT40 TDP1 CPT 20.6µM (no result: uPA surface inh)
Cc1cc(N2CCC(C(=O)N3CCN(c4cccc(C)c4C)CC3)CC2)n2ncnc2n1	DT40 TDP1 no CPT 21µM, DT40 TDP1 CPT inconclusive
Cc1ccc2c(c1)C(=O)OC(C(=O)Nc1ncc(Cc3ccccc3)s1)C2 (centres undefined)	none (no result: DT40 TDP1 no CPT, DT40 TDP1 CPT, uPA surface inh)
COc1ccc(CN2CCNC(=O)C2CC(=O)NCc2csc(C(C)C)n2)c(OC)c1 (centres undefined)	DT40 TDP1 no CPT inconclusive
CNC(=S)NCCCCc1cnc[nH]1	none (no result: DT40 TDP1 no CPT, DT40 TDP1 CPT, miR-21 reporter, uPA surface inh)
COc1cc(C(=O)NC2CCN(C)CC2)ccc1Nc1ncc2c(n1)N(CCc1ccccc1)CCC(=O)N2C	DT40 TDP1 no CPT 15µM, DT40 TDP1 CPT 23µM, uPA surface inh inconclusive (no result: miR-21 reporter, TDP1 inh)
COc1cc(CCC(=O)OCC(=O)Nc2ccc(F)c(F)c2)cc(OC)c1OC	none (no result: TDP1 inh)
CC1(C)CC2(CC(c3ccccc3)c3ccc(O)cc3O2)NC(=S)N1 (centres undefined)	DT40 TDP1 no CPT 9.2µM, DT40 TDP1 CPT inconclusive
COc1cccc(N2C(=O)CN(Cc3ccc(OC)c(OC)c3)C2=S)c1	DT40 TDP1 CPT inconclusive (no result: TDP1 inh)
O=C1CC(c2cccc([N+](=O)[O-])c2)c2ccc3ccccc3c2N1 (centres undefined)	DT40 TDP1 no CPT inconclusive, DT40 TDP1 CPT 26µM
O=C(Cn1cnc2cc([N+](=O)[O-])ccc2c1=O)Nc1ccccc1Cl	DT40 TDP1 CPT inconclusive
O=c1c2ccccc2nc(/C=C/c2ccc(O)cc2)n1CCc1ccccc1	DT40 TDP1 no CPT 8.2µM, DT40 TDP1 CPT 7.3µM, miR-21 reporter inconclusive
Cc1cccc(NC(=S)N=Nc2c(O)[nH]c3ccccc23)c1	DT40 TDP1 no CPT 4.6µM, DT40 TDP1 CPT 3.3µM
COc1cc(C2C(C#N)=C(N)N(c3cccnc3)C3=C2C(=O)CCC3)ccc1O (centres undefined)	none
COc1ccccc1-n1nc(-c2ccccc2)c2cnc3c(F)cc(F)cc3c21	none (no result: uPA surface inh)
COc1ccc(OC)c(C2CC(=O)c3c([nH]c(C(=O)OC4CCC(C)CC4)c3C)C2)c1 (centres undefined)	DT40 TDP1 no CPT 8.2µM, DT40 TDP1 CPT 15µM (no result: uPA surface inh)
COc1cc(NC(=O)CSCC(=O)N(C)C2CCCCC2)cc(OC)c1	none (no result: miR-21 reporter)
CC(=O)c1ccccc1NC(=O)COC(=O)/C=C/c1ccc(C)o1	DT40 TDP1 no CPT inconclusive, DT40 TDP1 CPT inconclusive
COc1cccc(C=NNc2nnc(NN=Cc3cccc(OC)c3OC)c3ccccc23)c1OC	DT40 TDP1 no CPT 20.6µM, DT40 TDP1 CPT 23.1µM (no result: miR-21 reporter, TDP1 inh)
O=C(N/N=C/C(Cl)=C/c1ccc([N+](=O)[O-])cc1)C(=O)Nc1ccccc1C(=O)O	DT40 TDP1 no CPT 8.2µM, DT40 TDP1 CPT 5.17µM, TDP1 inh inconclusive
